IL1B secr inh: inhibitors of inflammasome signaling (IL-1 beta secretion); THP-1 LPS/ATP IL-1B secretion, AlphaLISA, 16 h; active compounds read low; activity change, % at 57.5 µM; 360,000 compounds, 4.7% hits; in the data active = activity change below about -50%; inconclusive = mostly about -30% to -49%
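Secreted IL-1B measured by AlphaLISA bead assay after 16 h compound exposure of THP-1 cells; compounds (final up to 57.5 uM) added 1 h before LPS (250 ng/mL) and ATP (1.25 mM) stimulation; lower signal means less secretion.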
HT1080-NT tox: kills 2HG-producing HT-1080-NT fibrosarcoma cells; 360,000 compounds, 1.6% hits; Potency, µM (titrated, usually from 46.1 µM), inactives show at the top dose activity, negative = less viability, hits mostly cytotoxic; AID 686970; HT-1080-NT fibrosarcoma viability, CellTiter-Glo ATP luminescence, 48 h;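 also: NT is the 2HG producing partner of a matched IDH1 knockdown line; potency is read from the fitted curve at half-maximal effect; 0% = DMSO-treated cells and -100% = media-only wells without cells; nearly all actives have a fitted effect of over 55% in size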
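Read-out is CellTiter-Glo luminescence after 10 minutes at room temperature, following 48 hours' compound treatment of HT-1080-NT cells (750 cells/well, RPMI, 5% FBS, 37 degrees C).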
HT1080 IDH1KD tx: kills HT-1080 cells with IDH1 knockdown; HT-1080 IDH1 knockdown viability, ATP luminescence, 48 h; Potency, µM (top dose mostly 46.1 µM), without a hit: at the top dose activity, negative = toxicity, usual class: cytotoxic; 360,000 compounds, 2% hits; AID 686971;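 also: potency is read from the fitted curve at half-maximal effect; 0% = DMSO wells and -100% = cell-free medium wells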
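Using the IDH1-knockdown HT-1080 line run in the same batch and compound series as the NT line, viability after 48 h at 37 °C was determined by CellTiter-Glo luminescence and expressed as % activity.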
uPA surface inh: blocks generation of uPA at the cell surface | cell surface uPA generation assay, qHTS | Potency, µM (series often up to 38.3 µM), for the others: top-dose activity change, negative = inhibition, hits mostly inhibitors | 330,000 compounds, 0.31% hits; active = well fitted inhibition curve with a large enough effect; inconclusive = small, poorly fitted or top-dose-only effect; inactive = no such curve, though single readings can be large or run the other way; tested in mouse RAW 264.7 cells; also: potency is read from the fitted curve at half-maximal effect; nearly all actives have a fitted effect of over 55% in size
DT40 TDP1 CPT: DT40-hTDP1 cell growth loss with CPT. 420,000 compounds, 12% hits. chicken DT40 Tdp1-/-;hTDP1 cells + 20 nM CPT, ATP luminescence, 48 h. AID 686979. Potency, µM (titrated, usually from 46.2 µM), for the others: at the top dose activity change, negative = growth inhibition, hits mostly inhibitors; also: potency is read from the fitted curve at half-maximal effect; nearly all actives have a fitted effect of over 55% in size
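Chicken DT40 Tdp1-/- cells stably complemented with human TDP1 were seeded at 400 cells/well in medium containing 20 nM camptothecin, exposed to pin-transferred compounds, and grown at 37 °C for at least 48 hr. Viability was read as ATP luminescence.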
TDP1 cell noCPT: qHTS for Inhibitors of human tyrosyl-DNA phosphodiesterase 1 (TDP1): qHTS in cells in absence of CPT. DT40 Tdp1-/- hTDP1 cells, no CPT, ATP luminescence, 48 h. Potency, µM (doses to about 46.2 µM), for inactives: top-dose activity change, negative = growth inhibition, hits mostly inhibitors. 420,000 compounds, 15% hits; also: potency is read from the fitted curve at half-maximal effect; nearly all actives have a fitted effect of over 55% in size
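Chicken DT40 Tdp1-/- cells complemented with human TDP1, screened without camptothecin (DMSO vehicle only), 400 cells/well. Compounds pin-transferred, cells incubated at 37 °C for at least 48 hr. Growth read as ATP-dependent luminescence (CellTiter-Glo, 30 min at RT).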
* hit, by the source's call; ? = inconclusive; . = no result shown. The list is not random: actives were taken first. Their share in the collection is about 19%. Unless noted, calls follow the shape of the dose curve; as a rule, active = well fitted curve in the direction sought with a large enough effect; inconclusive = small, poorly fitted or top-dose-only effect, or another doubt; inactive = no such curve, though single readings can be large; an effect the other way counts as inactive or inconclusive. Unless noted, % is scaled to controls: 0 for no effect and ±100 for the full control effect.

SMILES | IL1B secr inh | HT1080-NT tox | HT1080 IDH1KD tx | uPA surface inh | DT40 TDP1 CPT | TDP1 cell noCPT
COc1cc(C(=O)OC2CC[C@]3(C)C4CCC5[C@]6(O)CC(O)[C@]7(O)C(CN8CC(C)CCC8[C@]7(C)O)[C@]6(O)C[C@@]53O[C@]24O)cc(OC)c1OC (some centres undefined) | . | . | . | . | -0.1% | -1.5%
Cc1cccc(C(=O)Nc2c(-c3ccccc3)nc3cc(C)ccn23)c1 | . | . | . | . | ? | 20.6µM*
O=C(CNC(=O)N1CC(=O)Nc2ccccc21)NCCc1ccc(Cl)cc1 | -3.3 | 2.5% | 0.0% | 22.8% | 18.6% | -6.8%
Cc1ccc(OCCCn2ccnc2)cc1C | -4.7 | 0.9% | 2.7% | 6.1% | ? | 18.4µM*
O=C(Nc1ccccc1)c1cn(-c2ccccc2)nc1-c1ccccc1 | . | . | . | . | ? | 16.4µM*
Cc1ccc(C)c(NS(=O)(=O)c2ccc3c(c2)Cc2cc(S(=O)(=O)Nc4cc(C)ccc4C)ccc2-3)c1 | 39.7 | -23.4% | -12.1% | 4.7% | 20.6µM* | 13µM*
Cc1ccc(-c2noc(CCC(=O)Nc3ccc(F)cc3Cl)n2)cc1 | . | . | . | . | -2.4% | ?
COc1cccc(OC)c1CC1SC(=O)NC1=O (centres undefined) | -6.5 | 10.0% | 9.3% | 5.6% | -4.1% | -25.0%
O=C(Cc1ccccc1[N+](=O)[O-])c1ccc2c(c1)OCO2 | -3.6 | 15.2% | 18.5% | 2.9% | -0.5% | -17.8%
CCOC(=O)C1=C(COC(=O)CCOc2ccc(C)cc2)NC(=O)NC1C (centres undefined) | ? | ? | -26.6% | -13.1% | 6.51µM* | 5.8µM*
CSc1ccccc1C(=O)NCc1ccccc1C | -12.4 | 8.3% | -5.1% | -5.2% | -14.4% | -20.8%
O=[N+]([O-])c1cc(C(F)(F)F)ccc1NCCc1ccccn1 | ? | 0.1% | 1.6% | ? | -10.3% | ?
COc1cccc(NC(=O)CSc2nc3ccccc3c(=O)n2C)c1 | -15.0 | -0.6% | ? | 6.9% | 16.4µM* | 23.1µM*
O=C(NCCN1CCC(n2c(=O)[nH]c3ccccc32)CC1)c1ccc(F)cc1Cl | -9.8 | 1.1% | 6.2% | . | ? | ?
CN(CC(=O)Nc1ccccc1Cl)C(=O)c1ccc(N2C(=O)CCC2=O)cc1 | 4.7 | 0.9% | -13.0% | -0.2% | 2.8% | 3.1%
O=c1c(Br)c(Br)cnn1-c1ccccc1 | -106.1* | 2.91µM* | 4.11µM* | 2.0% | 4.11µM* | 3.66µM*
C=C(C)CNC(=S)N/N=C/c1c(F)cccc1F | -14.9 | -15.6% | -13.3% | -0.6% | ? | 16.4µM*
CC1=C(C(=O)Nc2ccccc2)C(c2cccnc2)n2nc(SCc3ccccc3F)nc2N1 (centres undefined) | . | . | . | . | -14.6% | -8.0%
COCC(=O)Nc1cc(C(=O)N2CCCCC2c2nccs2)c2c(c1)nc(-c1ccncc1)n2C (centres undefined) | . | . | . | . | -4.9% | -5.9%
CCCN(CCC)C(=O)c1cc2c(=O)n3cccc(C)c3nc2s1 | 15.3 | -3.0% | -3.3% | 3.4% | ? | 18.4µM*
COC(=O)N(C)C[C@@H]1OCc2cn(nn2)CCCC(=O)N([C@@H](C)CO)C[C@H]1C | 21.8 | 0.1% | 0.6% | . | 18.9% | 2.4%
CC(C)Oc1cccc(NC(=O)C2CCN(S(=O)(=O)Cc3ccccc3)CC2)c1 | . | . | . | . | 13µM* | ?
Cc1ccc(C(=O)Nc2sc3c(c2C(=O)O)CCC(C)C3)o1 (centres undefined) | -8.1 | ? | ? | ? | ? | 20.6µM*
N[C@@H](C(=O)N[C@@H]1C(=O)N2C(C(=O)O)=C(Cl)CC[C@H]12)c1ccccc1 | . | . | . | . | -0.6% | -18.5%

Assay outcomes as filed in PubChem BioAssay.
